PubChem BioAssay (NCATS)
Inconclusive results are not listed. Entries that show only a call come without a potency. Unmarked numbers belong to inactive results. The source made the active and inactive calls. The call rests on the fitted dose curve; in most records, active means well fitted inhibition curve with a large enough effect; inconclusive means small, poorly fitted or top-dose-only effect; inactive means flat fitted curve, though single readings scatter.

tested on: NIH3T3; assay: Cytotoxic Profiling of Annotated Libraries Using Quantitative High-Throughput Screening (AID 1296008); settings: Five cell lines viability, CellTiter-Glo ATP luminescence, 48-72 h; max response: stronger effect = lower value; further: potency means the concentration at half of the fitted maximal effect
Outline: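 Compounds were pin-transferred onto cells and incubated 48 or 72 hr at 37 degree Celsius, 95% humidity. CellTiter-Glo was added, plates sat 10 min at room temperature, then ATP-coupled luminescence was imaged as the viability read-out.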
Further: nearly all actives have a fitted effect of over 60% in size.

SMILES	Potency	max response	outcome
COc1cc2c(cc1-c1c(C)noc1C)ncc1[nH]c(=O)n(C(C)c3ccccn3)c12 (centres undefined)	7.31 µM (active)		
C/C=C/CCC1Cc2cc(O)c(CCCC)c(O)c2C(=O)O1 (centres undefined)		2.45%	
Cc1nnc(-c2ccc(-c3ccc(C(=O)Nc4ccc(O)c(N5CCN(C)CC5)c4)cc3)c(C)c2)o1			inactive
Cc1nc(Nc2ccc(F)cc2)nc(N2CCc3ccccc3C2C)c1C (centres undefined)		-20.5%	
CC(C)(O)C1CC(=O)C2(C)C(CCC3(C)C(c4ccoc4)OC(=O)C4OC432)C12CCC(=O)OC2 (centres undefined)			inactive
O=C(NCc1nc2ccccc2c(=O)n1-c1ccc(F)cc1)Nc1ccc(Cl)c(C(F)(F)F)c1		-1.1%	
Cc1cc(C)cc(-c2cnc3cc(Cl)c(-c4cccc(O)c4)cc3c2OCCCN)c1		-0.922%	
CCOC(=O)c1ccc(OCCC2CCN(c3ccc(C)nn3)CC2)cc1		-0.794%	
O=C(NO)c1ccc(CC(=O)N(CCO)c2ccccc2)cc1		-4.33%	
N#Cc1ccc(N2N=C3c4ccc(C(=O)O)cc4CC[C@@H]3[C@@H]2C2CCCC2)cc1Cl		-3.29%	
Cc1c(Cl)cccc1S(=O)(=O)Nc1nc(NCCc2ccccc2)nc2c1CN(Cc1ccccc1)CC2			inactive
O=S(=O)(c1ccccc1)N(CC(F)(F)F)c1ccc(C(O)(C(F)(F)F)C(F)(F)F)cc1		0.0289%	
O[C@@](Cc1ncc(CC2(C(F)(F)F)CC2)[nH]1)(c1ccc(-n2cccn2)cc1)C(F)(F)F		-24.1%	
COC(=O)CC(O)CC(O)/C=C/c1c(C)ccc2c1C(OC(C)=O)CC(C)C2 (centres undefined)			inactive
Cc1onc(-c2ccccc2)c1C(=O)N1CCN(c2ccc([N+](=O)[O-])cc2Cl)CC1		4.81%	
C[C@]12CC[C@@H]3c4ccc(O)c(O)c4CC[C@H]3[C@@H]1CCC2=O		-17.9%	

SMILES	Potency	max response	outcome
CC(C)C[C@@H](C(=O)N[C@@H](Cc1ccc(OCc2ccccc2)cc1)C(=O)NC(C)(C)C)N(C)Cc1ccc(C(C)(C)C)cc1		-5.54%	
COc1cc(C(=O)O)ccc1NC(=O)C1NC(CC(C)(C)C)C(C#N)(c2ccc(Cl)cc2F)C1c1cccc(Cl)c1F (centres undefined)		-5.77%	
Cc1cc(C(=O)Cn2cc(C#N)ccc2=O)c(C)n1Cc1ccccc1			inactive
O=C(COc1ccc2ccccc2c1Br)Nc1cccnc1		-5.04%	
O=C(Nc1ccc(Cl)cc1)Nc1cccc(-c2cccc(N3CCCC3)n2)c1		1.43%	
C=C1/C(=C/C=C2\CCC[C@]3(C)[C@@H]([C@H](C)/C=C/[C@@H](C)C(C)C)CC[C@@H]23)C[C@@H](O)C[C@@H]1O	0.326 µM (active)		
CNc1nc(NCc2ccc(NS(C)(=O)=O)cc2Cl)cc(-c2ccccn2)n1		-15.9%	
CN(C)C(CCOc1cccc2ccccc12)c1ccccc1 (centres undefined)			inactive
CN(C)C(=O)C(=O)c1cn(C)c2cc(Cl)c(C(=O)N3CCC(Cc4ccc(F)cc4)CC3)cc12		1.98%	
CCC(C)C(=O)O[C@H]1[C@H](O)[C@@]2(COC(C)=O)C(CC1(C)C)C1=CCC3[C@@]4(C)CC[C@H](O[C@@H]5O[C@H](C(=O)O)[C@@H](O)[C@H](O)[C@H]5O)[C@@](C)(CO)C4CC[C@@]3(C)[C@]1(C)C[C@@H]2O (some centres undefined)		2.07%	
COc1ccccc1OCCNCC(O)CCOc1cccc2[nH]c3ccccc3c12 (centres undefined)		-5.46%	
CCN(CC)CCCS(=O)(=O)N[C@H](CCc1ccccc1)c1nc(Cc2ccc(Br)cc2)no1		-16.9%	
O=C(NCCCCN1CCN(c2cccc(Cl)c2Cl)CC1)c1cc2ccccc2s1		-29.5%	
CC(C)(O)c1ccn2c(-c3ccc(F)c(-c4ccc(F)cc4C#N)c3)cnc2c1F		-2.51%	
CCN1C(C)(C)CC(Oc2ccc(C(=O)Nc3ccc(NC(=O)Nc4cc(C(C)(C)C)on4)cc3)nc2)CC1(C)C			inactive
Clc1ccc(Cn2c(Cc3ccccc3)nc3ccccc32)cc1		-0.247%	

tested on: HACAT; assay: qHTS assay to identify novel small-molecules to repurpose for Merkel cell carcinoma treatment (AID 1296009); settings: MCC and control cell lines, CellTiter-Glo viability, 72 h; at 44.8 µM (top of the series) unless noted
Outline: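 Luminescence from CellTiter-Glo, read 10 min after addition at room temperature, reported viability following a 72 hr, 37 degree celsius treatment with NPC or MIPE compounds in titration; values normalized to plate controls.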

SMILES	outcome
COc1cc2c(cc1-c1c(C)noc1C)ncc1[nH]c(=O)n(C(C)c3ccccn3)c12 (centres undefined)	inactive
C/C=C/CCC1Cc2cc(O)c(CCCC)c(O)c2C(=O)O1 (centres undefined)	inactive
Cc1nnc(-c2ccc(-c3ccc(C(=O)Nc4ccc(O)c(N5CCN(C)CC5)c4)cc3)c(C)c2)o1	inactive
Cc1nc(Nc2ccc(F)cc2)nc(N2CCc3ccccc3C2C)c1C (centres undefined)	inactive
CC(C)(O)C1CC(=O)C2(C)C(CCC3(C)C(c4ccoc4)OC(=O)C4OC432)C12CCC(=O)OC2 (centres undefined)	inactive [at 17.4 µM]
O=C(NCc1nc2ccccc2c(=O)n1-c1ccc(F)cc1)Nc1ccc(Cl)c(C(F)(F)F)c1	inactive
Cc1cc(C)cc(-c2cnc3cc(Cl)c(-c4cccc(O)c4)cc3c2OCCCN)c1	inactive
CCOC(=O)c1ccc(OCCC2CCN(c3ccc(C)nn3)CC2)cc1	inactive
O=C(NO)c1ccc(CC(=O)N(CCO)c2ccccc2)cc1	inactive
N#Cc1ccc(N2N=C3c4ccc(C(=O)O)cc4CC[C@@H]3[C@@H]2C2CCCC2)cc1Cl	inactive
Cc1c(Cl)cccc1S(=O)(=O)Nc1nc(NCCc2ccccc2)nc2c1CN(Cc1ccccc1)CC2	inactive
O=S(=O)(c1ccccc1)N(CC(F)(F)F)c1ccc(C(O)(C(F)(F)F)C(F)(F)F)cc1	inactive
O[C@@](Cc1ncc(CC2(C(F)(F)F)CC2)[nH]1)(c1ccc(-n2cccn2)cc1)C(F)(F)F	inactive
COC(=O)CC(O)CC(O)/C=C/c1c(C)ccc2c1C(OC(C)=O)CC(C)C2 (centres undefined)	inactive
Cc1onc(-c2ccccc2)c1C(=O)N1CCN(c2ccc([N+](=O)[O-])cc2Cl)CC1	inactive
C[C@]12CC[C@@H]3c4ccc(O)c(O)c4CC[C@H]3[C@@H]1CCC2=O	inactive

SMILES	outcome
CC(C)C[C@@H](C(=O)N[C@@H](Cc1ccc(OCc2ccccc2)cc1)C(=O)NC(C)(C)C)N(C)Cc1ccc(C(C)(C)C)cc1	inactive
COc1cc(C(=O)O)ccc1NC(=O)C1NC(CC(C)(C)C)C(C#N)(c2ccc(Cl)cc2F)C1c1cccc(Cl)c1F (centres undefined)	inactive
Cc1cc(C(=O)Cn2cc(C#N)ccc2=O)c(C)n1Cc1ccccc1	inactive
O=C(COc1ccc2ccccc2c1Br)Nc1cccnc1	inactive
O=C(Nc1ccc(Cl)cc1)Nc1cccc(-c2cccc(N3CCCC3)n2)c1	inactive
C=C1/C(=C/C=C2\CCC[C@]3(C)[C@@H]([C@H](C)/C=C/[C@@H](C)C(C)C)CC[C@@H]23)C[C@@H](O)C[C@@H]1O	inactive; activator
CNc1nc(NCc2ccc(NS(C)(=O)=O)cc2Cl)cc(-c2ccccn2)n1	inactive
CN(C)C(CCOc1cccc2ccccc12)c1ccccc1 (centres undefined)	inactive
CN(C)C(=O)C(=O)c1cn(C)c2cc(Cl)c(C(=O)N3CCC(Cc4ccc(F)cc4)CC3)cc12	inactive
CCC(C)C(=O)O[C@H]1[C@H](O)[C@@]2(COC(C)=O)C(CC1(C)C)C1=CCC3[C@@]4(C)CC[C@H](O[C@@H]5O[C@H](C(=O)O)[C@@H](O)[C@H](O)[C@H]5O)[C@@](C)(CO)C4CC[C@@]3(C)[C@]1(C)C[C@@H]2O (some centres undefined)	inactive [at 9.27 µM]
COc1ccccc1OCCNCC(O)CCOc1cccc2[nH]c3ccccc3c12 (centres undefined)	inactive
CCN(CC)CCCS(=O)(=O)N[C@H](CCc1ccccc1)c1nc(Cc2ccc(Br)cc2)no1	inactive
O=C(NCCCCN1CCN(c2cccc(Cl)c2Cl)CC1)c1cc2ccccc2s1	inactive
CC(C)(O)c1ccn2c(-c3ccc(F)c(-c4ccc(F)cc4C#N)c3)cnc2c1F	inactive
CCN1C(C)(C)CC(Oc2ccc(C(=O)Nc3ccc(NC(=O)Nc4cc(C(C)(C)C)on4)cc3)nc2)CC1(C)C	inactive
Clc1ccc(Cn2c(Cc3ccccc3)nc3ccccc32)cc1	inactive
